Consider one compound from ChEMBL document CHEMBL2218924, “A broad activity screen in support of a chemogenomic map for kinase signalling research and drug discovery” (Biochem J, 2013).

Assay [1] has as its target T1, Ephrin type-B receptor 1 (Homo sapiens) (UniProt P54762).
T1 sequence (whole entry): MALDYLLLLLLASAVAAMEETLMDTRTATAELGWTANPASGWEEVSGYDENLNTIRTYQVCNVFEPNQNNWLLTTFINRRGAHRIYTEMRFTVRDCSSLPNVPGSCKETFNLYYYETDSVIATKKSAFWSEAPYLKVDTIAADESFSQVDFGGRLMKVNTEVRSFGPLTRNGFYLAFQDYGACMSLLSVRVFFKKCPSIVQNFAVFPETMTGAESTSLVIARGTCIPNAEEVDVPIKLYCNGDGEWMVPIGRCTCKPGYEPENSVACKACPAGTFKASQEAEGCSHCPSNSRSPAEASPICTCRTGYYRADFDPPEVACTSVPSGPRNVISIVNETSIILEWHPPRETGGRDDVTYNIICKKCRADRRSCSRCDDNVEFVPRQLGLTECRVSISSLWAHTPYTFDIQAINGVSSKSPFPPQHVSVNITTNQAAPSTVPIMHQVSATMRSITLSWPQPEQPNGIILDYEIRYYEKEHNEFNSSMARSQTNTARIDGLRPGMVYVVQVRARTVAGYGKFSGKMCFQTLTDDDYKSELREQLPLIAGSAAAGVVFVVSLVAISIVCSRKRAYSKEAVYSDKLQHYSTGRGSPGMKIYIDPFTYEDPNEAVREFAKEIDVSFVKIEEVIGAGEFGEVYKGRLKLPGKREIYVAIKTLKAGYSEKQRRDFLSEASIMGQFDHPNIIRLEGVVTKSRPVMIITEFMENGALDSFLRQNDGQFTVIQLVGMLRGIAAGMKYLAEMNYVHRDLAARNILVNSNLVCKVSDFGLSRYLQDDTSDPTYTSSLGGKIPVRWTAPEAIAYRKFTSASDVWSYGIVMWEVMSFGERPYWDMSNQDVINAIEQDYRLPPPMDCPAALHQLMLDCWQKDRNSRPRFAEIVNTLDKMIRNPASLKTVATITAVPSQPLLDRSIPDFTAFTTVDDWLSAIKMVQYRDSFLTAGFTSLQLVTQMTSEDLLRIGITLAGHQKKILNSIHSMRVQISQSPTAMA
Particulars: at 1 µM; call rule not given here.

In assay [2] the target is T1, Ephrin type-B receptor 1 (Homo sapiens). Particulars: at 10 µM.
The target of assay [3] is T2, Ephrin type-B receptor 2 (Homo sapiens) (UniProt P29323).
T2 sequence (whole entry): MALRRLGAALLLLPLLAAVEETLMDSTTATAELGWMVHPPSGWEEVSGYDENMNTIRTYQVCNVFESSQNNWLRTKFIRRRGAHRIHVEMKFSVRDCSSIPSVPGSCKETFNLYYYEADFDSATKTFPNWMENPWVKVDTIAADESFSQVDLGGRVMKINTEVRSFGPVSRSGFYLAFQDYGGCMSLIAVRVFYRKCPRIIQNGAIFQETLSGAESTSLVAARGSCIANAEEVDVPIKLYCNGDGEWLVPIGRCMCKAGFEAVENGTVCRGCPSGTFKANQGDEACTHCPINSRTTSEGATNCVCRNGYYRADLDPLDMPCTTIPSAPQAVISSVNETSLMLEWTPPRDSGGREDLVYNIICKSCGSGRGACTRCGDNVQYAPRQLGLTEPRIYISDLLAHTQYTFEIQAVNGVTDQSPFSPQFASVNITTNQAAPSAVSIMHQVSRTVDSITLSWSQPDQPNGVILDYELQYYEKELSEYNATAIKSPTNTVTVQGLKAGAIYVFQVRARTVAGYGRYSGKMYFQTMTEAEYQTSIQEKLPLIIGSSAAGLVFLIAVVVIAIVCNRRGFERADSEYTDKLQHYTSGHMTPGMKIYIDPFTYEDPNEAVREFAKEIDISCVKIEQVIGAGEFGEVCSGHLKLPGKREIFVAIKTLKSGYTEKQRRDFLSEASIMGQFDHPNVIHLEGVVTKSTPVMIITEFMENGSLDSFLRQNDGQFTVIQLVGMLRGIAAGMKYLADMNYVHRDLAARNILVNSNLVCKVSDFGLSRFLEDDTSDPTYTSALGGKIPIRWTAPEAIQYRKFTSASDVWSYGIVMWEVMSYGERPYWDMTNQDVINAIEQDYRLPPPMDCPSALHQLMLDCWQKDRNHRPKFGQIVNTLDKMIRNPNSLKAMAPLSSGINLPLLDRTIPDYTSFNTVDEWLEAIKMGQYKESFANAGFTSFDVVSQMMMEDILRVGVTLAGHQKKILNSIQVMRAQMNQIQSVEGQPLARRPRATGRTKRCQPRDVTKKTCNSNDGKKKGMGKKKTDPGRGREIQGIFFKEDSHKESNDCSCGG
Particulars: at 1 µM.

For assay [4], the target named is T2, Ephrin type-B receptor 2 (Homo sapiens). The settings on record: at 10 µM.
Assay [5] has as its target T3, Ephrin type-B receptor 3 (Homo sapiens) (UniProt P54753).
T3 sequence (whole entry): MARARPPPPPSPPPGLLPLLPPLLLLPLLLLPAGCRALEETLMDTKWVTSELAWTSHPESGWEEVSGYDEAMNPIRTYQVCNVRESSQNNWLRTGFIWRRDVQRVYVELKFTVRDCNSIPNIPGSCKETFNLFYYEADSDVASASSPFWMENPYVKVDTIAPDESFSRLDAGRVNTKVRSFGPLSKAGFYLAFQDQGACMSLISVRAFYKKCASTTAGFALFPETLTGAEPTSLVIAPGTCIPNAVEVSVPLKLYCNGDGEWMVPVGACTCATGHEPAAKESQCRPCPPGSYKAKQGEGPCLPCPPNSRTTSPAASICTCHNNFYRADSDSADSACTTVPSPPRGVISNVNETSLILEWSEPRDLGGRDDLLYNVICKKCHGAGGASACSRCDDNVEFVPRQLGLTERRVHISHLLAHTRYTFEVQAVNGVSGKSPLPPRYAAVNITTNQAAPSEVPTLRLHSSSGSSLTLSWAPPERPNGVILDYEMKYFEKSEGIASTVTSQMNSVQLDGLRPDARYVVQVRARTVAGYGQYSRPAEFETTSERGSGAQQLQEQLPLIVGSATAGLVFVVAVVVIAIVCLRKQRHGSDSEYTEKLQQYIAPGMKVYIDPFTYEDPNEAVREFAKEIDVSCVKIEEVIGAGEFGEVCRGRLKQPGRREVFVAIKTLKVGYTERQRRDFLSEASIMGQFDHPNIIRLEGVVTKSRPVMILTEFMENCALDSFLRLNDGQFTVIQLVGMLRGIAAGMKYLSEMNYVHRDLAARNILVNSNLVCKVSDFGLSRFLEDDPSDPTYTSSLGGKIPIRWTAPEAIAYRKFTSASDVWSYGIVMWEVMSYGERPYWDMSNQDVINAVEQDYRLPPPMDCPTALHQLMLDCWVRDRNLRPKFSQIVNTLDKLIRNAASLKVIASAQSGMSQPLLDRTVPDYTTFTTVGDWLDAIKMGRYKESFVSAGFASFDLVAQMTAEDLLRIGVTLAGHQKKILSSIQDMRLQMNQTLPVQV
The settings on record: at 1 µM.

In assay [6] the target is T3, Ephrin type-B receptor 3 (Homo sapiens). The settings on record: at 10 µM.
The target in assay [7] is T4, Ephrin type-B receptor 4 (Homo sapiens) (UniProt P54760).
T4 sequence (whole entry): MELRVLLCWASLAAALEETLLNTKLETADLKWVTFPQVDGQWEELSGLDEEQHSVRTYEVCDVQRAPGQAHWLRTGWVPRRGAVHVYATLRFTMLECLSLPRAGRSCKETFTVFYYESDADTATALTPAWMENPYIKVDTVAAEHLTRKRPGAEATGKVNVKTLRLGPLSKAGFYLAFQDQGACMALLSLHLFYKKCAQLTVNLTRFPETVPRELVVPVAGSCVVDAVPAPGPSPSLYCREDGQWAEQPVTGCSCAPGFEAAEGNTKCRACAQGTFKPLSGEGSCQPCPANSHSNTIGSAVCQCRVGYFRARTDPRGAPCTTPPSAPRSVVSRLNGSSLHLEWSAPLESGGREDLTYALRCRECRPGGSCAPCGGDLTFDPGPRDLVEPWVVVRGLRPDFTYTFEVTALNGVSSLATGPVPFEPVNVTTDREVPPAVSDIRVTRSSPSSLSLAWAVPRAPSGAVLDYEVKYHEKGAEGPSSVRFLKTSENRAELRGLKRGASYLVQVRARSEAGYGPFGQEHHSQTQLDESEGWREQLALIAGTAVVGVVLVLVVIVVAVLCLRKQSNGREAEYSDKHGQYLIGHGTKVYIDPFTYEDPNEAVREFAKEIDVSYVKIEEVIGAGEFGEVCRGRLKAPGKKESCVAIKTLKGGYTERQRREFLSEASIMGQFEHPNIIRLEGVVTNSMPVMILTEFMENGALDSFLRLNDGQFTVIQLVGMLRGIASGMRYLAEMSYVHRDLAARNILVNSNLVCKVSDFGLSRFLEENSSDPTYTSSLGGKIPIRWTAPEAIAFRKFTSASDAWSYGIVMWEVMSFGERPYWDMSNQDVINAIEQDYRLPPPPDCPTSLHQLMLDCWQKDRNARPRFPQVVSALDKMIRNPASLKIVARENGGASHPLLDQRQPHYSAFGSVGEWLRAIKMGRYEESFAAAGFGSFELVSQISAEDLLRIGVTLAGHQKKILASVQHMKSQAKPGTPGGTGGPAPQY
The settings on record: at 1 µM.

For assay [8], the target named is T4, Ephrin type-B receptor 4 (Homo sapiens). The settings on record: at 10 µM.
Assay [9] concerns the target Focal adhesion kinase 1 (Homo sapiens) (UniProt Q05397). The settings on record: at 1 µM.

Chain of Focal adhesion kinase 1 (Homo sapiens) (Q05397 2-1052 limits assumed): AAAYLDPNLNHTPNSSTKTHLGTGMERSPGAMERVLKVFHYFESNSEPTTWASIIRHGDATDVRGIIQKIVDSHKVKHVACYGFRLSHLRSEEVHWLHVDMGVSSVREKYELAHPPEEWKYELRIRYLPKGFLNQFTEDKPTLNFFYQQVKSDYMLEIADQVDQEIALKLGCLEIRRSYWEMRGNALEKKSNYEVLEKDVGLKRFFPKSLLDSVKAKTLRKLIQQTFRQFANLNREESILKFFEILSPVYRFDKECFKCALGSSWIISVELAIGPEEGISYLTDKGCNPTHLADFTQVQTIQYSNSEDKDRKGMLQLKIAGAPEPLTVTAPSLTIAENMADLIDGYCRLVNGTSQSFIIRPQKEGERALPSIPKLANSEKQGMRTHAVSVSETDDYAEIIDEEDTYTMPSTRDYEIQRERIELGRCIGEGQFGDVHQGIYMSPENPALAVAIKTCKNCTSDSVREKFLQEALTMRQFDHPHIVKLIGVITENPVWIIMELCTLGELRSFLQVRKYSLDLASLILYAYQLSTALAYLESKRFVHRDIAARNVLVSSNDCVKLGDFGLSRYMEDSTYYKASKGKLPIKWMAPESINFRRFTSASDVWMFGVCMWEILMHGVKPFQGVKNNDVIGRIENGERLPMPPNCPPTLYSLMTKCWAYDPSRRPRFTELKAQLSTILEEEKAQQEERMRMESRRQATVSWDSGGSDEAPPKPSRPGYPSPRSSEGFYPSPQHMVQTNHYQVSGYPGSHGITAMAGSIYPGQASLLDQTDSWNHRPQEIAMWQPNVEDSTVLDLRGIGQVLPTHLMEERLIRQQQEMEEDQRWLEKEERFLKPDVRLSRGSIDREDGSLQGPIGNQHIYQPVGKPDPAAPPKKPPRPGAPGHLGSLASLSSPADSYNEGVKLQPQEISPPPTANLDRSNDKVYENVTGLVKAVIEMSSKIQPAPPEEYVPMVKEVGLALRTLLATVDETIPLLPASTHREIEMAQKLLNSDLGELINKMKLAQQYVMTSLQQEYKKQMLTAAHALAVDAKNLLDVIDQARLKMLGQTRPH

For orientation: residual activity means the signal under treatment as a percentage of the control signal. On to `COc1cc2ncnc(Nc3ccc(OCc4ccccc4)cc3)c2cc1OC`, for which the residual activity in [1] is 94%; in assay [2] it was 106%; in [3], 118%; in assay [4] it was 114%; in [5], 117% (inactive); in [6], 100%. The figures for the residual activity in assay [7], in assay [8] and in [9] were 117%, 132% and 136%, respectively.
